Results reported in paper PMC7862700, “An all-to-all approach to the identification of sequence-specific readers for epigenetic DNA modifications on cytosine”.

Experiments:
Assay in all cases: DAPPL (digital affinity profiling via proximity ligation, sequencing); 10 mM Tris-HCl pH 7.5, 50 mM NaCl, 1 mM DTT, 4% glycerol, room temperature, 30 min; GST-TFs on glutathione beads, 16-mer random dsDNA library, 0.1% formaldehyde crosslink after washing; high values mean tight binding
Details in all cases: protein: recombinant; tags: N-terminal GST; dsDNA, one strand shown
[1] = target: T1, ERF (Homo sapiens, UniProt P50548 1-548)
T1 sequence: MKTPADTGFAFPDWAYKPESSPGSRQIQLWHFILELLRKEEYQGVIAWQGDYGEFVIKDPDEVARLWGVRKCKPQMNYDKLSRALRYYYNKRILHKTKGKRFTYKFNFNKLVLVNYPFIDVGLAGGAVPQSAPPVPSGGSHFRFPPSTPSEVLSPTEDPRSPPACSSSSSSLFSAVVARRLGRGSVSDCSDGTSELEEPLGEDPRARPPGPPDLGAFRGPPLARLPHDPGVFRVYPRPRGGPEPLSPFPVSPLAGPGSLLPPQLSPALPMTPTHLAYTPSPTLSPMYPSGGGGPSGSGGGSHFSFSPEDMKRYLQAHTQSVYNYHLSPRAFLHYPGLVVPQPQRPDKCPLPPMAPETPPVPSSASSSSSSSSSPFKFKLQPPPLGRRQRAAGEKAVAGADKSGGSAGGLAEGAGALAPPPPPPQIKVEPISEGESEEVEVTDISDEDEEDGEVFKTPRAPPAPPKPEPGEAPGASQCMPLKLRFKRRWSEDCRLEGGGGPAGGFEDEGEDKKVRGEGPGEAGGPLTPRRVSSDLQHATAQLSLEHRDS
In short: (§1)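 Binding signal is each hexamer's read frequency for a factor divided by its frequency in the tag-only sample. The factors were GST-fused human transcription factors from yeast, captured on glutathione beads, DNA-barcoded and pooled with that sample. Pools were incubated with 200 nmole of a random double-stranded 16-mer DNA library in Tris/NaCl/DTT/glycerol buffer at room temperature for 30 min, then washed, crosslinked with 0.1% formaldehyde, proximity-ligated with BsaI/T4 ligase (1 h, 37 °C), PCR-amplified and sequenced on an Illumina NextSeq500.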

[2] = target: T2, ETV3L (Homo sapiens, UniProt Q6ZN32 1-361)
T2 sequence: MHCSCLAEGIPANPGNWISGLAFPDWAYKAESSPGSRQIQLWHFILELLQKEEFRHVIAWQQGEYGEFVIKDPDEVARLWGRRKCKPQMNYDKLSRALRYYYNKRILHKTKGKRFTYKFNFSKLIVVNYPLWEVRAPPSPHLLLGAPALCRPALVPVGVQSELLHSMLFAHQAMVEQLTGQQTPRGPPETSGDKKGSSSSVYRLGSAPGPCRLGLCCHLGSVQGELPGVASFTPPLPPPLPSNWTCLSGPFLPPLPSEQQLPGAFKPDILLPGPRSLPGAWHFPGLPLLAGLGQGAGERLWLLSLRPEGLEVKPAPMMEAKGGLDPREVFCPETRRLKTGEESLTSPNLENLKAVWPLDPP
In short: as §1

[3] = target: T3, ETS2 (Homo sapiens, UniProt P15036 1-469)
T3 sequence: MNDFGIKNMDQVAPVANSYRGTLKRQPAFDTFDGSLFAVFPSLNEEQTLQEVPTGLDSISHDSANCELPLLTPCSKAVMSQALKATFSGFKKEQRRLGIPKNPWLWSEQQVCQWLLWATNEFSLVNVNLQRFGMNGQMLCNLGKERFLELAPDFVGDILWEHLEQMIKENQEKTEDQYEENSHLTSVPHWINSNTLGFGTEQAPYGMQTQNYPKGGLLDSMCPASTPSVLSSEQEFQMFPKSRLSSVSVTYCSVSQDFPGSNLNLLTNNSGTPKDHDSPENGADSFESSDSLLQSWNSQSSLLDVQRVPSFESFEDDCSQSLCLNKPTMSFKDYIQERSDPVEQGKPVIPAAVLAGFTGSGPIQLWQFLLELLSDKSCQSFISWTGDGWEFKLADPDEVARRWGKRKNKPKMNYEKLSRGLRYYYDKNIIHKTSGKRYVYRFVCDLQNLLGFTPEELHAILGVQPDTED
In short: as §1

[4] = target: T4, SPDEF (Homo sapiens, UniProt O95238 1-335)
T4 sequence: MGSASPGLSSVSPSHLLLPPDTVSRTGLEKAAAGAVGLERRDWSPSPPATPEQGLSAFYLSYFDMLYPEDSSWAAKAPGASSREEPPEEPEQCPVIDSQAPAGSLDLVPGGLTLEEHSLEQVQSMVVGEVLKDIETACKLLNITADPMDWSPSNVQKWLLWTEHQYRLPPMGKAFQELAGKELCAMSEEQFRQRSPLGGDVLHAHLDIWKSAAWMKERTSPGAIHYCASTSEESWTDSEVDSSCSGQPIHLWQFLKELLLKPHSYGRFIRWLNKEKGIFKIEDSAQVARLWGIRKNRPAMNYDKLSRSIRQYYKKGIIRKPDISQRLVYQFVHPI
In short: as §1

[5] = target: T5, ETV7 (Homo sapiens, UniProt Q9Y603 1-341)
T5 sequence: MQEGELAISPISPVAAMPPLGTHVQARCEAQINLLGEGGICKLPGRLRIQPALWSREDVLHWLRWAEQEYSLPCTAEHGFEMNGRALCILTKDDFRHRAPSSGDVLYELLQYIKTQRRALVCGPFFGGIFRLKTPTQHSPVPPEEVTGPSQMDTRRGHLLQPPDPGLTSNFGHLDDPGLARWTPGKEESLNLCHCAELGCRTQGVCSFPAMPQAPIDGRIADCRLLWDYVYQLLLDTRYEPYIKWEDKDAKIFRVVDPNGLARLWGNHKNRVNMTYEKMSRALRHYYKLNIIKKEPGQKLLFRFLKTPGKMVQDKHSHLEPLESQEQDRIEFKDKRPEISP
In short: as §1

[6] = target: T6, ELF5 (Homo sapiens, UniProt Q9UKW6-2 1-255)
T6 sequence: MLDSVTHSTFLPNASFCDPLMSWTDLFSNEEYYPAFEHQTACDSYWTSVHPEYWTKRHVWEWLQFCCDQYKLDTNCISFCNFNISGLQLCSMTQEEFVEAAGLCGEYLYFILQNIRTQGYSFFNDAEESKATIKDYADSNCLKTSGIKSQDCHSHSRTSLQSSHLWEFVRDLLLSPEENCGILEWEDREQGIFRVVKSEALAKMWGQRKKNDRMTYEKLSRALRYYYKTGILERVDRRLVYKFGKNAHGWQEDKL
In short: as §1

[7] = target: T7, ETV3 (Homo sapiens, UniProt P41162-2 1-143)
T7 sequence: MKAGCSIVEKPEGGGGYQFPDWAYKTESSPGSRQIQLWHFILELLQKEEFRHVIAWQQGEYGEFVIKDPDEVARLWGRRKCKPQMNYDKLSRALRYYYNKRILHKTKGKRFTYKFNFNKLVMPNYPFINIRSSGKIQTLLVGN
In short: as §1

[8] = target: ETV6 (Homo sapiens, UniProt P41212 1-452)
ETV6, sequence (P41212 whole entry): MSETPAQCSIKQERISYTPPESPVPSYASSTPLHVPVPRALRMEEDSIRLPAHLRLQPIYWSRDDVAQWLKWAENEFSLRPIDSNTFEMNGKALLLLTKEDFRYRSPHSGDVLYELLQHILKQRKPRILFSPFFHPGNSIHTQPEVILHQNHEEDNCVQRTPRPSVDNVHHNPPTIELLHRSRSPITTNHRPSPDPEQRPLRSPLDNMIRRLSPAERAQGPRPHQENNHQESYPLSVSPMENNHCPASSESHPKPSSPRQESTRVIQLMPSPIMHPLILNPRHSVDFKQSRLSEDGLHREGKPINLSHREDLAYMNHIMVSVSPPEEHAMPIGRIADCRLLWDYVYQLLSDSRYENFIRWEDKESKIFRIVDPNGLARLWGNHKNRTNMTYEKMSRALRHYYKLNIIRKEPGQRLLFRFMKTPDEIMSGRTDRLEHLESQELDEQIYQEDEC
In short: as §1

Q: For CACATC, which binding signal [1] is on record?
A: 1.39 fold enrichment (6-mer frequency, TF over GST control)

Q: And the binding signal [2]?
A: 1.41 fold enrichment (6-mer frequency, TF over GST control)

Q: And the binding signal [3]?
A: 1.38 fold enrichment (6-mer frequency, TF over GST control)

Q: And the binding signal [4]?
A: 2.09 fold enrichment (6-mer frequency, TF over GST control)

Q: What about the binding signal [5] of the same sequence?
A: 1.38 fold enrichment (6-mer frequency, TF over GST control)

Q: What about the binding signal [6] of the same sequence?
A: 1.42 fold enrichment (6-mer frequency, TF over GST control)

Q: And the binding signal [7]?
A: 1.49 fold enrichment (6-mer frequency, TF over GST control)

Q: What about the binding signal [8] of the same sequence?
A: 1.5 fold enrichment (6-mer frequency, TF over GST control)

Q: Which binding signal [1] does the source give for ATATGA here?
A: 1.13 fold enrichment (6-mer frequency, TF over GST control)

Q: What about the binding signal [2] of the same sequence?
A: 1.14 fold enrichment (6-mer frequency, TF over GST control)

Q: And the binding signal [3]?
A: 1.09 fold enrichment (6-mer frequency, TF over GST control)

Q: What about the binding signal [4] of the same sequence?
A: 1.05 fold enrichment (6-mer frequency, TF over GST control)

Q: What about the binding signal [5] of the same sequence?
A: 1.12 fold enrichment (6-mer frequency, TF over GST control)

Q: What about the binding signal [6] of the same sequence?
A: 1.1 fold enrichment (6-mer frequency, TF over GST control)

Q: And the binding signal [7]?
A: 1.08 fold enrichment (6-mer frequency, TF over GST control)

Q: What about the binding signal [8] of the same sequence?
A: 1.06 fold enrichment (6-mer frequency, TF over GST control)

Q: Which results are given for CACTCC?
A: binding signal [1]: 1.15 fold enrichment (6-mer frequency, TF over GST control); binding signal [2]: 1.33 fold enrichment (6-mer frequency, TF over GST control); binding signal [3]: 1.17 fold enrichment (6-mer frequency, TF over GST control); binding signal [4]: 1.2 fold enrichment (6-mer frequency, TF over GST control); binding signal [5]: 1.24 fold enrichment (6-mer frequency, TF over GST control); binding signal [6]: 1.18 fold enrichment (6-mer frequency, TF over GST control); binding signal [7]: 1.26 fold enrichment (6-mer frequency, TF over GST control); binding signal [8]: 1.28 fold enrichment (6-mer frequency, TF over GST control)

Q: Which results are given for TTTTTA?
A: binding signal [1]: 1.26 fold enrichment (6-mer frequency, TF over GST control); binding signal [2]: 1.29 fold enrichment (6-mer frequency, TF over GST control); binding signal [3]: 1.34 fold enrichment (6-mer frequency, TF over GST control); binding signal [4]: 1.29 fold enrichment (6-mer frequency, TF over GST control); binding signal [5]: 1.35 fold enrichment (6-mer frequency, TF over GST control); binding signal [6]: 1.27 fold enrichment (6-mer frequency, TF over GST control); binding signal [7]: 1.4 fold enrichment (6-mer frequency, TF over GST control); binding signal [8]: 1.33 fold enrichment (6-mer frequency, TF over GST control)

Q: How did the binding signal [1] turn out when CGAAGC was run?
A: 1.38 fold enrichment (6-mer frequency, TF over GST control)

Q: And the binding signal [2]?
A: 1.2 fold enrichment (6-mer frequency, TF over GST control)

Q: What about the binding signal [3] of the same sequence?
A: 1.33 fold enrichment (6-mer frequency, TF over GST control)

Q: What about the binding signal [4] of the same sequence?
A: 1.18 fold enrichment (6-mer frequency, TF over GST control)

Q: What about the binding signal [5] of the same sequence?
A: 1.44 fold enrichment (6-mer frequency, TF over GST control)

Q: And the binding signal [6]?
A: 1.19 fold enrichment (6-mer frequency, TF over GST control)

Q: What about the binding signal [7] of the same sequence?
A: 1.34 fold enrichment (6-mer frequency, TF over GST control)

Q: What about the binding signal [8] of the same sequence?
A: 1.14 fold enrichment (6-mer frequency, TF over GST control)

Q: Which results are given for CTGCCA?
A: binding signal [1]: 1.18 fold enrichment (6-mer frequency, TF over GST control); binding signal [2]: 1.25 fold enrichment (6-mer frequency, TF over GST control); binding signal [3]: 1.18 fold enrichment (6-mer frequency, TF over GST control); binding signal [4]: 1.15 fold enrichment (6-mer frequency, TF over GST control); binding signal [5]: 1.08 fold enrichment (6-mer frequency, TF over GST control); binding signal [6]: 1.2 fold enrichment (6-mer frequency, TF over GST control); binding signal [7]: 1.09 fold enrichment (6-mer frequency, TF over GST control); binding signal [8]: 1.14 fold enrichment (6-mer frequency, TF over GST control)

Q: Which results are given for TTATTC?
A: binding signal [1]: 1.45 fold enrichment (6-mer frequency, TF over GST control); binding signal [2]: 1.47 fold enrichment (6-mer frequency, TF over GST control); binding signal [3]: 1.37 fold enrichment (6-mer frequency, TF over GST control); binding signal [4]: 1.41 fold enrichment (6-mer frequency, TF over GST control); binding signal [5]: 1.43 fold enrichment (6-mer frequency, TF over GST control); binding signal [6]: 1.34 fold enrichment (6-mer frequency, TF over GST control); binding signal [7]: 1.29 fold enrichment (6-mer frequency, TF over GST control); binding signal [8]: 1.32 fold enrichment (6-mer frequency, TF over GST control)

Q: TATCCC was tested. Which binding signal [1] did it give?
A: 1.52 fold enrichment (6-mer frequency, TF over GST control)

Q: What about the binding signal [2] of the same sequence?
A: 1.52 fold enrichment (6-mer frequency, TF over GST control)

Q: What about the binding signal [3] of the same sequence?
A: 1.47 fold enrichment (6-mer frequency, TF over GST control)

Q: And the binding signal [4]?
A: 1.72 fold enrichment (6-mer frequency, TF over GST control)

Q: And the binding signal [5]?
A: 1.53 fold enrichment (6-mer frequency, TF over GST control)

Q: And the binding signal [6]?
A: 2.05 fold enrichment (6-mer frequency, TF over GST control)

Q: What about the binding signal [7] of the same sequence?
A: 1.62 fold enrichment (6-mer frequency, TF over GST control)

Q: What about the binding signal [8] of the same sequence?
A: 1.51 fold enrichment (6-mer frequency, TF over GST control)

Q: Which results are given for ATTATC?
A: binding signal [1]: 1.36 fold enrichment (6-mer frequency, TF over GST control); binding signal [2]: 1.39 fold enrichment (6-mer frequency, TF over GST control); binding signal [3]: 1.29 fold enrichment (6-mer frequency, TF over GST control); binding signal [4]: 1.34 fold enrichment (6-mer frequency, TF over GST control); binding signal [5]: 1.18 fold enrichment (6-mer frequency, TF over GST control); binding signal [6]: 1.31 fold enrichment (6-mer frequency, TF over GST control); binding signal [7]: 1.37 fold enrichment (6-mer frequency, TF over GST control); binding signal [8]: 1.29 fold enrichment (6-mer frequency, TF over GST control)
